Laboratory results published in PubChem BioAssay (NCATS).
A number with no mark means an inactive call. Inconclusive results are not listed. A call without a number means that no potency is given here. The source made the active and inactive calls. Unless noted, the call rests on the fitted dose curve; in most records, active means well fitted curve in the direction sought with a large enough effect; inconclusive means small, poorly fitted or top-dose-only effect, or another doubt; inactive means no such curve, though single readings can be large; an effect the other way counts as inactive or inconclusive.

Key:
[1] = target: Cytochrome P450 1A2 (Homo sapiens) (UniProt P05177); test: p450-cyp1a2 (AID 410; calls by dose curve; further: potency means the concentration at half of the fitted maximal effect)
Procedure, shortened: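 Human CYP1A2 (20nM) demethylated Luciferin-ME at its Km (100uM) in 100mM KPO4. After 10 min compound preincubation, NADPH regeneration ran the reaction 60 min at room temperature. Luciferin was read by luminescence, normalized to 57 uM furafylline.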

[2] = target: Glucocorticoid receptor (Homo sapiens) (UniProt P04150); test: GR-GFP Redistribution (AID 450;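 active means compounds whose dose series gives a full or clear partial fitted curve of increased nuclear translocation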; further: potency means the concentration at half of the fitted maximal effect); conditions: U2OS GR-GFP nuclear translocation, laser cytometry, 2 h
[3] = target: Glucocorticoid receptor (Homo sapiens) (UniProt P04150); test: GR-EFC Redistribution (AID 451; calls by dose curve; further: potency means the concentration at half of the fitted maximal effect); conditions: CHO-K1 GR-EFC translocation, beta-gal luminescence, 2 h
Procedure, shortened: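 CHO-K1 cells stably expressing nuclear-localized β-gal enzyme acceptor and GR fused C-terminally to the enzyme donor fragment; ligand-driven nuclear translocation restores β-gal by complementation. Compounds titrated up to 46 uM final, 2 h at 37 °C; luminescence read.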

[4] = target: DNA dC->dU-editing enzyme APOBEC-3G (Homo sapiens) (UniProt Q9HC16); test: qHTS for inhibitors of Vif-A3G interactions: Validation (AID 588379)
Procedure, shortened: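 HeLa cells stably expressing Vif and A3G-eYFP, 700 cells/well, incubated overnight at 37 deg C, then exposed to compound overnight at 37 deg C. Inhibition of Vif-mediated degradation read as increased yellow fluorescence (Ex 488/Em 500-530) by laser-scanning cytometry.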

[5] = target: Rap guanine nucleotide exchange factor 3 (Homo sapiens) (UniProt O95398); test: Confirmatory qHTS for antagonist of cAMP-regulated guanine nucleotide exchange factor 3 (EPAC1) (AID 1645880); further: nearly all actives have a fitted effect of over 55% in size
Procedure, shortened: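 Nucleotide exchange uses 100 nM EPAC1, 250 nM RAP1B-BODIPY-GDP and 50 uM GDP, with compounds in a concentration-titration series. After 5 min at room temperature, fluorescence (480 nm ex/540 nm em) is read every 5 min for 30 min. Data are normalized to control ATA and DMSO.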

[6] = target: Rap guanine nucleotide exchange factor 3 (Homo sapiens) (UniProt O95398); test: Confirmatory qHTS for agonist of cAMP-regulated guanine nucleotide exchange factor 3 (EPAC1) (AID 1645881);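 further: EPAC1 catalysed release of BODIPY-GDP from Rap1B seen as fluorescence loss; nearly all actives have a fitted effect of over 75% in size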
[7] = target: Rap guanine nucleotide exchange factor 4 (Homo sapiens) (UniProt Q8WZA2); test: Confirmatory qHTS for agonist of cAMP-regulated guanine nucleotide exchange factor 4 (EPAC2) (AID 1645884);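 further: nucleotide exchange releases bodipy-GDP from Rap1 and this lowers its fluorescence; nearly all actives have a fitted effect of over 65% in size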
[8] = target: Rap guanine nucleotide exchange factor 3 (Homo sapiens) (UniProt O95398); test: Counterscreen qHTS for agonist of cAMP-regulated guanine nucleotide exchange factor 3 (EPAC1) (AID 1645889); further: nearly all actives have a fitted effect of over 40% in size
Procedure, shortened: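 Measured: fluorescence of BODIPY-GDP bound to Rap1B, which falls as exchange proceeds. Conditions include 50 uM competing GDP, 5 and 30 min reads, and a later cAMP challenge for antagonist detection.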

[9] = Confirmation and Secondary Assay for Modulators of Hemoglobin Beta Chain Splicing at IVS2 654 locus (AID 910);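 further: per-well total GFP intensity by laser scanning cytometry after 2-day treatment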
Procedure, shortened: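 HeLa cells stably carrying EGFP interrupted by mutant beta-globin IVS2-654 intron (CMV-driven) were treated with compound for 2 days at 37C; corrected splicing was scored as total peak GFP intensity per well (488 nm excitation, 500-520 nm emission).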

[10] = Confirmation and Secondary Assay for Modulators of Hemoglobin Beta Chain Splicing at IVS2 705 locus (AID 930);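 further: HeLa cells stably expressing the EGFP-705 splicing reporter; GFP fluorescence per well restored by corrected splicing of the IVS2-705 intron in EGFP; series mostly up to about 46 µM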
Procedure, shortened: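 First, HeLa EGFP-705 cells are seeded at 500/well in Optimem with 2% FCS and left overnight. Next, compound or DMSO is added for 2 days. Finally wells are laser-scanned and total peak GFP intensity scored.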

[11] = target: Ubiquitin carboxyl-terminal hydrolase 1 (Homo sapiens) (UniProt O94782); test: Inhibitors of USP1/UAF1: Pilot qHTS (AID 504865);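 further: rhodamine fluorescence freed from ubiquitin-rhodamine substrate followed over time; top concentration of the series differs between compounds; nearly all actives have a fitted effect of over 35% in size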
Procedure, shortened: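 1nM USP1/UAF1 + cpd, 15 min RT; start w/ Ub-Rho 150nM final; kinetic FL 480/540 nm, 6 reads q60 s. Buffer 50mM HEPES pH 7.8, 0.5mM EDTA, 1mM TCEP, 0.01% Tween-20, 0.1 mg/ml BSA.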

Chain of Rap guanine nucleotide exchange factor 3 (Homo sapiens) (O95398 whole entry, looked up): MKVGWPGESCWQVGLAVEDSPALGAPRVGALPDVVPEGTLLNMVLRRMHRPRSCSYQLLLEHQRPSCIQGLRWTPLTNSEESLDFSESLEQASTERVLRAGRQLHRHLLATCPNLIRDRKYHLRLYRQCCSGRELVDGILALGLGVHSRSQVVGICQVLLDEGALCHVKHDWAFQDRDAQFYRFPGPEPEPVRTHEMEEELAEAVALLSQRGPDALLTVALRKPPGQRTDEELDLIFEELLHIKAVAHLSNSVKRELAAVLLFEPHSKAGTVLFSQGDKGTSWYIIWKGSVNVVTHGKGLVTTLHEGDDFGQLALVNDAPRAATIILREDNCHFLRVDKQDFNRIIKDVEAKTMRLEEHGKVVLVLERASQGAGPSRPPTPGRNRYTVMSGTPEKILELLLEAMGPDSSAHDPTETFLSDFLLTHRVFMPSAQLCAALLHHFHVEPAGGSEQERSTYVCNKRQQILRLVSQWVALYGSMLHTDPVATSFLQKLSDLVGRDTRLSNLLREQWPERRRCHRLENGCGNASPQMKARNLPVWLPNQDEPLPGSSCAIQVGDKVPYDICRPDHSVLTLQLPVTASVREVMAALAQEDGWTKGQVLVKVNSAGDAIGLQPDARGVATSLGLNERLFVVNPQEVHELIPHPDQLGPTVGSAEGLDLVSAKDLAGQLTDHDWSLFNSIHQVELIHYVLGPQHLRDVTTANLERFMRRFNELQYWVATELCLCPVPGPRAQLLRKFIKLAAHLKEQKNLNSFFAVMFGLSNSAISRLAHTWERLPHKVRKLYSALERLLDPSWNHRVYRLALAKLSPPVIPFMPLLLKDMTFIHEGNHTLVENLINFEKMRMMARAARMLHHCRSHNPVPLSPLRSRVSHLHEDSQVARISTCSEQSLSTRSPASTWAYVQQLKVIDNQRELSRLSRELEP
Chain of Glucocorticoid receptor (Homo sapiens) (P04150 whole entry, looked up, the tested form may be a part): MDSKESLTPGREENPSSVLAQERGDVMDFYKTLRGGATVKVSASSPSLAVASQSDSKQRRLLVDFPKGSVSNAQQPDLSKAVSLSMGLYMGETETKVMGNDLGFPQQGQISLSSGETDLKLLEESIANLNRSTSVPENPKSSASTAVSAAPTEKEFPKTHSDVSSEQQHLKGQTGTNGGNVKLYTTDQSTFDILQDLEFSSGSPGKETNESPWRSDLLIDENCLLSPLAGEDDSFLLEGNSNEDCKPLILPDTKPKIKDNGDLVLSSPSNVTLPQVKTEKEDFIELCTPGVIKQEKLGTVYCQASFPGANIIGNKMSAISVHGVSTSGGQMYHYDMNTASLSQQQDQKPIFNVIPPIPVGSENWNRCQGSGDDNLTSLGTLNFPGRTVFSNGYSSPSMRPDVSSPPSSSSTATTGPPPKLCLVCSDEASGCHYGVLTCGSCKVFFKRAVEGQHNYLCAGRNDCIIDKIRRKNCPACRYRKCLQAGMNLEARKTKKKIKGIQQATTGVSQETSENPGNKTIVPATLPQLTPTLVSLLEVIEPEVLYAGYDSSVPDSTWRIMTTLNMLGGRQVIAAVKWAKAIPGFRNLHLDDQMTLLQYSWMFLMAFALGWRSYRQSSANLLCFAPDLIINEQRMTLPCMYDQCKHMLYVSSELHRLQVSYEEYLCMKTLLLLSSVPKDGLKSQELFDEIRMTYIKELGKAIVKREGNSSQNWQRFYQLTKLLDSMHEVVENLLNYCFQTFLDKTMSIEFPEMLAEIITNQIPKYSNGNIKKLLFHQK
Chain of Rap guanine nucleotide exchange factor 4 (Homo sapiens) (Q8WZA2 whole entry, looked up): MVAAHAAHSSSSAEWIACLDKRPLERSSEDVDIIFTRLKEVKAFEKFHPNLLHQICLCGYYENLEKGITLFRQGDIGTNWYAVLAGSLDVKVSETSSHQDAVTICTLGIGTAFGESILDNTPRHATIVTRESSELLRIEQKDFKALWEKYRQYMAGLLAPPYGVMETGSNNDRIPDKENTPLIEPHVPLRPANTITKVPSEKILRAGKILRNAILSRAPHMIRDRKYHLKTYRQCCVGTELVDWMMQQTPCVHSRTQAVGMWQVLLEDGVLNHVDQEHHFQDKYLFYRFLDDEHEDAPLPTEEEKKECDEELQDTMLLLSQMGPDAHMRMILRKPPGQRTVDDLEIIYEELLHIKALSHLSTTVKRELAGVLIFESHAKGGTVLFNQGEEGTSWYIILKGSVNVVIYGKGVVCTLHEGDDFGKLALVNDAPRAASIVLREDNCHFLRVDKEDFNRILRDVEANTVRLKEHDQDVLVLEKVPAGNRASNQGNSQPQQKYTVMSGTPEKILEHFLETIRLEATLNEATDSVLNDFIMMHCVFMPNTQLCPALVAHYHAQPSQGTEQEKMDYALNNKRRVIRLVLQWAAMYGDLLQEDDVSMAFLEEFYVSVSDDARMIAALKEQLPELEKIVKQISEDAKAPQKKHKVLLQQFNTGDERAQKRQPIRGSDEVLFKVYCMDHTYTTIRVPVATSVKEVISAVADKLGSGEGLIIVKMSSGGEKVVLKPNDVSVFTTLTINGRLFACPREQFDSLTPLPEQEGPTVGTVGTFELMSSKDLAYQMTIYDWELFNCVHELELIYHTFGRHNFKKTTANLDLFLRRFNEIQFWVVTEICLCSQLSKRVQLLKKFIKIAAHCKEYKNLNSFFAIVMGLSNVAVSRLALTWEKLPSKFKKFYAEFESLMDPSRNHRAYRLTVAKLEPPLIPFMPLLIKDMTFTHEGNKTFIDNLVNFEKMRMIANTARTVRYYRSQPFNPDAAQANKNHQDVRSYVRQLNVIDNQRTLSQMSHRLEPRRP
Chain of Cytochrome P450 1A2 (Homo sapiens) (P05177 whole entry, looked up): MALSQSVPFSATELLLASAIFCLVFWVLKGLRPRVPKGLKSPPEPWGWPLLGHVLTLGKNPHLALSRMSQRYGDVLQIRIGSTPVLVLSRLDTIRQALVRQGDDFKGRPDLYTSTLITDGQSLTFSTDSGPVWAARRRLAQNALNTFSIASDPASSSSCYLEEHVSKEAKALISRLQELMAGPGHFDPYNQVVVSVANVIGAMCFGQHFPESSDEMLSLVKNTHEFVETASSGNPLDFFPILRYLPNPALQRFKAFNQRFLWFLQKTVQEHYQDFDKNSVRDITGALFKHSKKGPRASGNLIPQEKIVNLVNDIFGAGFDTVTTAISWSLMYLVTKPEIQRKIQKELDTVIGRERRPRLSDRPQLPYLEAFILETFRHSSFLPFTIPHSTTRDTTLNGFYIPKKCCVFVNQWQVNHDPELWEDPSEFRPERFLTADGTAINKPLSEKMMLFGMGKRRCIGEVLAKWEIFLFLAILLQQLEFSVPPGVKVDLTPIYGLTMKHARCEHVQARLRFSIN
Chain of DNA dC->dU-editing enzyme APOBEC-3G (Homo sapiens) (Q9HC16 whole entry, looked up): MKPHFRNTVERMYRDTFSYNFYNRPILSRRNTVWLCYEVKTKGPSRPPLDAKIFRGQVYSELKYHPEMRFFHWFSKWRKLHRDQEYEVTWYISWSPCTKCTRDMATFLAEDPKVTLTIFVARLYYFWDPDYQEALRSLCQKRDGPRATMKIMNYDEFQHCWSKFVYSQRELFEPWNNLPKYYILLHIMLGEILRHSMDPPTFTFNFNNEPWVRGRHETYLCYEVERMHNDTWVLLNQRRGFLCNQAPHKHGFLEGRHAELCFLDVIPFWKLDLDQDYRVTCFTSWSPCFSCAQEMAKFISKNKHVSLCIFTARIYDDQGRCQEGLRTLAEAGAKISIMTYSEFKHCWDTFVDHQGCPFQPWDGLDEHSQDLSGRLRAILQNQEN
Chain of Ubiquitin carboxyl-terminal hydrolase 1 (Homo sapiens) (O94782 whole entry, looked up): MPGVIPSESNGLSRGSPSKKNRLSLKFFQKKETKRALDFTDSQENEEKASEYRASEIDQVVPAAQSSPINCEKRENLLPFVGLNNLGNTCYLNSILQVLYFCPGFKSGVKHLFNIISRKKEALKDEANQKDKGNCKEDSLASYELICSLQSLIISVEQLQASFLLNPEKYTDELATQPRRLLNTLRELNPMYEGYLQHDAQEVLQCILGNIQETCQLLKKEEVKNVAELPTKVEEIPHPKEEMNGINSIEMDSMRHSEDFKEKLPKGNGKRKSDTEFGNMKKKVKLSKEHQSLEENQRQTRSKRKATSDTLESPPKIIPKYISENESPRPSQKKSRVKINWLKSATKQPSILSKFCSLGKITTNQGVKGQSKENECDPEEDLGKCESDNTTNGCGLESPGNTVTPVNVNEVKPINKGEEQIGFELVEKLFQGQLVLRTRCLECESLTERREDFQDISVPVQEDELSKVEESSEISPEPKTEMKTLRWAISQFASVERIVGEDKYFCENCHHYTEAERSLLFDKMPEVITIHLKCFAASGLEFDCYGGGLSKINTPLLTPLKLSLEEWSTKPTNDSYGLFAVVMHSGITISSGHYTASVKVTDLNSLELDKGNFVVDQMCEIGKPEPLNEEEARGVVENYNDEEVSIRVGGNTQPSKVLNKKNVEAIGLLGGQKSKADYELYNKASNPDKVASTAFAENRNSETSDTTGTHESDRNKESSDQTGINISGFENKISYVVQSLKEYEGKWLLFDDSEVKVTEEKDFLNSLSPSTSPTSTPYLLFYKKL

| SMILES | Potency [1] | Potency [2] | Potency [3] | outcome [4] | Potency [5] | Potency [6] | Potency [7] | Potency [8] | Potency [9] | Potency [10] | Potency [11] |
| --- | --- | --- | --- | --- | --- | --- | --- | --- | --- | --- | --- |
| COc1c(-c2ccccc2)oc2c(ccc3occc32)c1=O | 0.0251 µM (active) | > 46 µM | > 46 µM | inactive | inactive | inactive | inactive | inactive | – | – | – |
| Cn1nnnc1SCC1=C(C(=O)O)N2C(=O)C(NC(=O)C(O)c3ccccc3)C2SC1 (stereo unspecified) | – | – | – | – | – | – | – | – | inactive | inactive | inactive |
